Data taken from PubChem BioAssay (EPA / NIEHS).
Results filed as inconclusive are left out. Calls of active or inactive are those of the source. Rule for the calls: active = hit-call score of the fitted dose curve at least 0.9, where 1 is the maximum; inconclusive = response in the unintended direction; inactive = score below 0.9.

Tested on: not listed separately
Assay: TOX21_p53_BLA_p4_viability: Viability Assessment in the Tox21 HCT-116 p53 Agonism Beta-lactamase Assay, Phase 4 (AID 2283597);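 note: hits lower the luminescence signal meaning cytotoxicity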
Procedure, shortened: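 Cytotoxicity as reduced cellular ATP (CellTiter-Glo luminescence, 30 min room temperature), measured in the same wells following the CCF4 FRET p53 reading. Human HCT-116 cells received compounds in DMSO (217-fold dilution) for 16 h.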

| Compound | outcome |
| --- | --- |
| CC(C(=O)O)c1ccc(CC2CCCC2=O)cc1 (stereo unspecified) | inactive |
| Nc1nc(CC(=O)O)cs1 | inactive |
| Nc1c(Cl)cc(Cl)cc1Cl | inactive |
| Cc1onc(-c2c(Cl)cccc2Cl)c1C(=O)N[C@@H]1C(=O)N2[C@@H]1SC(C)(C)[C@@H]2C(=O)O | inactive |
| CCCCOC(=O)C(=O)OCCCC | inactive |
| CC(CN1c2ccccc2Sc2ccc(S(=O)(=O)N(C)C)cc21)N(C)C (stereo unspecified) | inactive |
| C/C=C(/CC[C@@H](C)[C@H]1CC[C@H]2C3=CC[C@H]4[C@H](C)[C@@H](O)CC[C@]4(C)[C@H]3CC[C@]12C)C(C)C | inactive |
| CCN(CC)CCNC(=O)c1cc(S(C)(=O)=O)ccc1OC | inactive |
| NC(=O)[C@@H]1C[C@]2(NC(=O)NC2=O)c2cc(F)ccc2O1 | inactive |
| CN(C)CC[C@@H](c1ccc(Cl)cc1)c1ccccn1 | inactive |
| CCCCCCCC/C=C\CCCCCCCC(=O)OCCOC(=O)CCCCCCC/C=C\CCCCCCCC | inactive |
| CN1C(C(=O)Nc2ccccn2)C(=O)c2sc(Cl)cc2S1(=O)=O (stereo unspecified) | inactive |
| CC(=O)[C@@]1(O)CC[C@H]2[C@@H]3C=C(Cl)C4=CC(=O)[C@@H]5C[C@@H]5[C@]4(C)[C@H]3CC[C@@]21C | inactive |
| CC(C(=O)O)c1ccc2c(c1)CC(=O)c1ccccc1S2 (stereo unspecified) | inactive |
| C[C@H]1c2cccc(O)c2C(O)=C2C(=O)[C@]3(O)C(O)=C(C(N)=O)C(=O)[C@@H](N(C)C)[C@@H]3[C@@H](O)[C@@H]21 | inactive |
| FC(F)(F)c1ccccc1Cl | inactive |

| Compound | outcome |
| --- | --- |
| COC(=O)N[C@H](C(=O)N[C@@H](Cc1ccccc1)[C@@H](O)CN(Cc1ccc(-c2ccccn2)cc1)NC(=O)[C@@H](NC(=O)OC)C(C)(C)C)C(C)(C)C | inactive |
| C=CCCCCCCCCCCC | inactive |
| Cc1ccc(C(=O)Nc2ccc(S(=O)(=O)O)c3cc(S(=O)(=O)O)cc(S(=O)(=O)O)c23)cc1NC(=O)c1cccc(NC(=O)Nc2cccc(C(=O)Nc3cc(C(=O)Nc4ccc(S(=O)(=O)O)c5cc(S(=O)(=O)O)cc(S(=O)(=O)O)c45)ccc3C)c2)c1 | inactive |
| CCC(CO)(CO)[N+](=O)[O-] | inactive |
| Cc1cc(NC(=O)C2=C(O)c3ccccc3S(=O)(=O)N2C)no1 | inactive |
| COc1ccc(-c2cc(=S)ss2)cc1 | inactive |
| Nc1ccc2cc(S(=O)(=O)O)ccc2c1 | inactive |
| C=CC(=O)NC(C)C | inactive |
| NNc1nnc(NN)c2ccccc12 | inactive |
| O=C(NNCS(=O)(=O)O)c1ccncc1 | inactive |
| CC(CO)CO | inactive |
| CCc1ccc(Br)cc1 | inactive |
| C=CCc1cc(OC)c(O)c(C(=O)NCCO)c1 | inactive |
| Cc1cccc(C)c1NC(=O)CN1CCCC1 | inactive |
| C[C@@H](c1ncncc1F)[C@](O)(Cn1cncn1)c1ccc(F)cc1F | inactive |
| CCCCCCCCCCCc1ccccc1 | inactive |

Molecular target: Cellular tumor antigen p53 (Homo sapiens) (UniProt P04637)
Sequence (P04637 whole entry, looked up): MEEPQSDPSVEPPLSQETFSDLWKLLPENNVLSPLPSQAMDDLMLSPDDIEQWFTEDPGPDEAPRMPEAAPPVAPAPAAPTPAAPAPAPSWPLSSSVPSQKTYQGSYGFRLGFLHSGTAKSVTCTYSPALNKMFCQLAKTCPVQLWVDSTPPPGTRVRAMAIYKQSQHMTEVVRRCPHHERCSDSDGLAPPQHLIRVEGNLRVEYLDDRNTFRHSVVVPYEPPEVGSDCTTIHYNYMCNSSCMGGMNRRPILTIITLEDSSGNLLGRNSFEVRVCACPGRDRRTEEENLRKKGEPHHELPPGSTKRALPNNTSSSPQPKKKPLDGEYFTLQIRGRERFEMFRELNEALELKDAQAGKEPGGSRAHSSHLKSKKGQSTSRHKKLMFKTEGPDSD
Assay: TOX21_p53_BLA_p5_ratio: Tox21 HCT-116 p53 Agonism Beta-lactamase Assay, Ratio, Phase 5 (AID 2283599)
Procedure, shortened: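 Beta-lactamase reporter ratio (blue 460 nm over green 530 nm, 405 nm excitation) after 2 h CCF4-AM loading, in HCT-116 cells exposed 16 h at 37 C to compounds pinned at 217-fold dilution. Increases relative to DMSO baseline scored.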

| Compound | outcome |
| --- | --- |
| CC(C(=O)O)c1ccc(CC2CCCC2=O)cc1 (stereo unspecified) | inactive |
| Nc1c(Cl)cc(Cl)cc1Cl | inactive |
| CCCCOC(=O)C(=O)OCCCC | inactive |
| CCCCC(=O)N(Cc1ccc(-c2ccccc2-c2nn[nH]n2)cc1)[C@@H](C(=O)O)C(C)C | inactive |
| CN1CCC[C@@H]1Cc1c[nH]c2ccc(CCS(=O)(=O)c3ccccc3)cc12 | inactive |
| CCN(CC)CCNC(=O)c1cc(S(C)(=O)=O)ccc1OC | inactive |
| Cc1ccccc1C(=O)Nc1ccc(C(=O)N2CCCC(O)c3cc(Cl)ccc32)c(C)c1 (stereo unspecified) | inactive |
| CN(C)CC[C@@H](c1ccc(Cl)cc1)c1ccccn1 | inactive |
| CCCCCCCC/C=C\CCCCCCCC(=O)OCCOC(=O)CCCCCCC/C=C\CCCCCCCC | inactive |
| CN1C(C(=O)Nc2ccccn2)C(=O)c2sc(Cl)cc2S1(=O)=O (stereo unspecified) | inactive |
| c1cnc2cc3c(cc2n1)[C@@H]1CNC[C@H]3C1 | inactive |
| COC(=O)N[C@H](C(=O)N[C@@H](Cc1ccccc1)[C@@H](O)CN(Cc1ccc(-c2ccccn2)cc1)NC(=O)[C@@H](NC(=O)OC)C(C)(C)C)C(C)(C)C | inactive |
| CCCCCC[C@@H](O)C/C=C\CCCCCCCC(=O)OC | inactive |
| C=CCCCCCCCCCCC | inactive |
| Cc1cc(NC(=O)C2=C(O)c3ccccc3S(=O)(=O)N2C)no1 | inactive |
| CC(C)N(C)C | inactive |
| Nc1ccc2cc(S(=O)(=O)O)ccc2c1 | inactive |
| CN(C)CCC=C1c2ccccc2C(C)(C)c2ccccc21 | inactive |
| NNc1nnc(NN)c2ccccc12 | inactive |
| Cc1cccc(C)c1NC(=O)CN1CCCC1 | inactive |

Tested on: not listed separately
Assay: TOX21_p53_BLA_p5_viability: Viability Assessment in the Tox21 HCT-116 p53 Agonism Beta-lactamase Assay, Phase 5 (AID 2283600)
Procedure, shortened: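 Viability came from CellTiter-Glo ATP luminescence, read after 30 min at room temperature. Before this, HCT-116 p53-bla cells (4000/well) had 16 hours of compound exposure at 37C, with DMSO stocks diluted 217-fold on transfer.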

| Compound | outcome |
| --- | --- |
| CC(C(=O)O)c1ccc(CC2CCCC2=O)cc1 (stereo unspecified) | inactive |
| Cc1onc(-c2c(Cl)cccc2Cl)c1C(=O)N[C@@H]1C(=O)N2[C@@H]1SC(C)(C)[C@@H]2C(=O)O | inactive |
| C/C=C(/CC[C@@H](C)[C@H]1CC[C@H]2C3=CC[C@H]4[C@H](C)[C@@H](O)CC[C@]4(C)[C@H]3CC[C@]12C)C(C)C | inactive |
| CCN(CC)CCNC(=O)c1cc(S(C)(=O)=O)ccc1OC | inactive |
| Cc1ccccc1C(=O)Nc1ccc(C(=O)N2CCCC(O)c3cc(Cl)ccc32)c(C)c1 (stereo unspecified) | inactive |
| NC(=O)[C@@H]1C[C@]2(NC(=O)NC2=O)c2cc(F)ccc2O1 | inactive |
| CCCCCCCC/C=C\CCCCCCCC(=O)OCCOC(=O)CCCCCCC/C=C\CCCCCCCC | inactive |
| CC(=O)[C@@]1(O)CC[C@H]2[C@@H]3C=C(Cl)C4=CC(=O)[C@@H]5C[C@@H]5[C@]4(C)[C@H]3CC[C@@]21C | inactive |
| Cc1ccc(C(=O)Nc2ccc(S(=O)(=O)O)c3cc(S(=O)(=O)O)cc(S(=O)(=O)O)c23)cc1NC(=O)c1cccc(NC(=O)Nc2cccc(C(=O)Nc3cc(C(=O)Nc4ccc(S(=O)(=O)O)c5cc(S(=O)(=O)O)cc(S(=O)(=O)O)c45)ccc3C)c2)c1 | inactive |
| CCC(CO)(CO)[N+](=O)[O-] | inactive |
| Cc1cc(NC(=O)C2=C(O)c3ccccc3S(=O)(=O)N2C)no1 | inactive |
| CC(C)N(C)C | inactive |
| NNc1nnc(NN)c2ccccc12 | inactive |
| C[C@@H](c1ncncc1F)[C@](O)(Cn1cncn1)c1ccc(F)cc1F | inactive |
